From ChEMBL document CHEMBL2218924, “A broad activity screen in support of a chemogenomic map for kinase signalling research and drug discovery” (Biochem J, 2013)

The molecules below were run against RAC-alpha serine/threonine-protein kinase (Homo sapiens) (UniProt P31749). Settings: at 10 µM.
Sequence of RAC-alpha serine/threonine-protein kinase (Homo sapiens) (P31749 whole entry): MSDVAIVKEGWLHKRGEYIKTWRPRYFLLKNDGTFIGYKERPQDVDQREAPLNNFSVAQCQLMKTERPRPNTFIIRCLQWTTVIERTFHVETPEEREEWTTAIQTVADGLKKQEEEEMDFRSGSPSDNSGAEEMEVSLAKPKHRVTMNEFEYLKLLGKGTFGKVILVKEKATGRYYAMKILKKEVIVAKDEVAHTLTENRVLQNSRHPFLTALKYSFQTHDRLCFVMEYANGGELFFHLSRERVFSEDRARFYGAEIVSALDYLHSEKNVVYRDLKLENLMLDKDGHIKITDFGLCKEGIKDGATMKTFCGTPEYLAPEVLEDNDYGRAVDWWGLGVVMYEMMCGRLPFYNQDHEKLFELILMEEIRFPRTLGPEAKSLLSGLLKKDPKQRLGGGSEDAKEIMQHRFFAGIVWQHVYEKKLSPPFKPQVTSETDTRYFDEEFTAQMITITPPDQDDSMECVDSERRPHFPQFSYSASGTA
With `COc1cc2ncnc(Nc3ccc(NC(=O)c4ccccc4)cc3)c2cc1OC` the residual activity was 110%.
With `NC(=O)Nc1sc(-c2ccc(F)cc2)cc1C(N)=O` the residual activity was 109%.
`NC(=O)c1ccc2[nH]c(-c3ccc(Oc4ccc(Cl)cc4)cc3)nc2c1` showed a residual activity of 112%.
In the case of `Cc1ccc(S(=O)(=O)/C=C/C#N)cc1`, the residual activity is reported as 112%.
`Cc1nc(-c2ccccc2)c(-c2ccncc2)o1` gave a residual activity of 102%.
With `Cn1c2ccccc2c2c3c(c4c5ccccc5n(CCC#N)c4c21)CNC3=O` the residual activity was 105%.
`Cn1cnc2cc3c(Nc4cccc(Br)c4)ncnc3cc21` gave a residual activity of 109%.
`COc1cc2nccc(Oc3ccc(NC(=O)Nc4cc(C)on4)c(Cl)c3)c2cc1OC` showed a residual activity of 101%.
With `Cc1nc2cc3nc(-c4cccs4)cnc3cc2n1C` the residual activity was 105%.
In the case of `N#C/C(=C\c1ccc(O)c(O)c1)C(=O)NCc1ccccc1`, the residual activity is reported as 120%.
`O=C1Nc2ccccc2/C1=C1/Nc2ccccc2/C1=N\OCCC(O)CO` (centres undefined) gave a residual activity of 101%.
In the case of `O=C(O)c1ccc2c3c1cccc3c(=O)n1c3ccccc3nc21`, the residual activity is reported as 100%.
Molecule `O=C1c2ccccc2-[n+]2ccc3c([nH]c4ccccc43)c21` has a residual activity of 107%.
Molecule `O=C1Nc2cc(Br)ccc2/C1=C1/Nc2ccccc2/C1=N\O` has a residual activity of 107%.
Molecule `COc1cc2c(cc1OC)-c1n[nH]c(Nc3cccc(F)c3)c1C2` has a residual activity of 107%.
For `c1ccc2c(-c3ccncc3)c[nH]c2c1`, the residual activity was 104%.
Work on `O=[N+]([O-])c1ccc(-c2nc(-c3ccc(F)cc3)c(-c3ccncc3)[nH]2)cc1` yielded a residual activity of 103%.
`CC(C)n1cnc2c(NCc3ccccc3)nc(NCCCO)nc21` gave a residual activity of 110%.
`O=Nc1c(-c2c(O)[nH]c3ccccc23)[nH]c2ccccc12` was tested, and the residual activity was 98%.
`CO[C@H]1C[C@@H]2CC[C@@H](C)[C@@](O)(O2)C(=O)C(=O)N2CCCC[C@H]2C(=O)O[C@H]([C@H](C)C[C@@H]2CC[C@@H](O)[C@H](OC)C2)CC(=O)[C@H](C)/C=C(\C)[C@@H](O)[C@@H](OC)C(=O)[C@H](C)C[C@H](C)/C=C/C=C/C=C/1C` gave a residual activity of 98%.
In the case of `CC(C)(C)c1nc2c3ccc(F)cc3c3c(=O)[nH]ccc3c2[nH]1`, the residual activity is reported as 104%.
`CCCCc1c(-c2ccc(OC)cc2)[nH]c2nccnc12` was tested, and the residual activity was 106%.
In the case of `COc1cc2ncnc(N3CCN(C(=O)Nc4ccc(Oc5ccccc5)cc4)CC3)c2cc1OC`, the residual activity is reported as 107%.
With `Nc1ncnc2c1cnn2-c1ccccc1` the residual activity was 96%.
Work on `COc1cc2ncnc(Nc3ccc(Oc4ccccc4)cc3)c2cc1OC` yielded a residual activity of 107%.
`O=C1NC(=O)C(c2cn(CCCn3ccnc3)c3ccccc23)=C1Nc1ccccc1` showed a residual activity of 102%.
For `O=c1c2ccccc2[nH]c(=S)n1CCN1CCC(=C(c2ccc(F)cc2)c2ccc(F)cc2)CC1`, the residual activity was 107%.
With `C[C@@H](N)[C@H]1CC[C@H](C(=O)Nc2ccncc2)CC1` the residual activity was 76%.
`CCOc1cc2ncnc(Nc3cccc(Br)c3)c2cc1OCC` gave a residual activity of 109%.
Work on `O=C(c1ccccc1)c1ccc(N2CCOCC2)cc1O` yielded a residual activity of 98%.
Work on `Oc1ccc(-c2nc(-c3ccc(F)cc3)c(-c3ccncc3)[nH]2)cc1` yielded a residual activity of 112%.
`COc1ccc(S(=O)(=O)N(CCO)c2ccccc2CN(C)C/C=C/c2ccc(Cl)cc2)cc1` gave a residual activity of 112%.
`Cc1ccc(NC2=CC(=O)c3sc(C)nc3C2=O)cc1` gave a residual activity of 107%.
`O=c1cc(-c2cccc3c2Sc2ccccc2S3)oc(N2CCOCC2)c1` was tested, and the residual activity was 103%.
